# Assay results: PubChem BioAssay
# Calls of active or inactive are those of the source.
# Columns and labels:
# [1] = E. coli DRC41 culture turbidity changes, primary screen, E. coli filamentation inducer project, strain DRC41, OD650, 48 h (AID 1152);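 also: E. coli MC1000 strain DRC41 lacking acrAB efflux pump and sulA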; conditions: E. coli DRC41 (acrAB sulA), higher = more signal, called active from +8 up or from −8 down
# [2] = small-molecule binders of probe aLefty1, primary screen, biochemical, small-molecule microarray, 635/667 nm fluorescence (AID 1153); conditions: higher = more signal;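 also: score merges spot fluorescence with signal-to-noise ratio from the scanned slide images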
# [3] = PSAC antagonists in infected red cells, primary screen, cell-based, P. falciparum Indochina, OD700, 1 h (AID 1154); conditions: P. falciparum Indochina infected RBC osmotic lysis, higher = more signal, called active from +8 up or from −8 down
# [4] = PSAC antagonists in infected red cells, primary screen, cell-based, P. falciparum Indochina, OD700, 2 h (AID 1155);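 also: lysis reports solute entry through the parasite surface anion channel PSAC; channel blockers reduce lysis of infected cells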; conditions: P. falciparum Indochina infected erythrocytes, osmotic lysis OD700; higher = more signal, called active from +8 up or from −8 down
# [5] = osmotic lysis modulators in infected erythrocytes, primary screen, PSAC antagonist project, cell-based, P. falciparum Indochina, OD700, 3 h (AID 1156); conditions: higher = more signal, called active from +8 up or from −8 down
# [6] = PSAC antagonists in infected red cells, primary screen, cell-based, P. falciparum Indochina, OD700, 18 h (AID 1157); conditions: P. falciparum Indochina infected erythrocytes, osmotic lysis OD700, 18 h; higher = more signal, called active from +8 up or from −8 down
# [7] = modulators of S6 phosphorylation in cells, primary screen, cell-based, A549, cytoblot, luminescence, serum-stimulated (AID 1158); conditions: A549 phospho-S6 cytoblot, 5 h, higher = more signal;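 also: serum-stimulated A549 lung adenocarcinoma cells; signal is phosphorylated S6 detected by cytoblot immunostaining with HRP secondary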
# [8] = target: NADPH oxidase 2 (Homo sapiens) (UniProt P04839); assay: NOX2-dependent H2O2 signal modulators, primary screen, NOX inhibitor project, cell-based, HEK293-NOX2, PMA-stimulated, Amplex Red fluorescence (AID 1159); conditions: 45 min, higher = more signal, called active from +8 up or from −8 down; also: test concentration not given here
# Sequence of NADPH oxidase 2 (Homo sapiens) (P04839 whole entry, looked up): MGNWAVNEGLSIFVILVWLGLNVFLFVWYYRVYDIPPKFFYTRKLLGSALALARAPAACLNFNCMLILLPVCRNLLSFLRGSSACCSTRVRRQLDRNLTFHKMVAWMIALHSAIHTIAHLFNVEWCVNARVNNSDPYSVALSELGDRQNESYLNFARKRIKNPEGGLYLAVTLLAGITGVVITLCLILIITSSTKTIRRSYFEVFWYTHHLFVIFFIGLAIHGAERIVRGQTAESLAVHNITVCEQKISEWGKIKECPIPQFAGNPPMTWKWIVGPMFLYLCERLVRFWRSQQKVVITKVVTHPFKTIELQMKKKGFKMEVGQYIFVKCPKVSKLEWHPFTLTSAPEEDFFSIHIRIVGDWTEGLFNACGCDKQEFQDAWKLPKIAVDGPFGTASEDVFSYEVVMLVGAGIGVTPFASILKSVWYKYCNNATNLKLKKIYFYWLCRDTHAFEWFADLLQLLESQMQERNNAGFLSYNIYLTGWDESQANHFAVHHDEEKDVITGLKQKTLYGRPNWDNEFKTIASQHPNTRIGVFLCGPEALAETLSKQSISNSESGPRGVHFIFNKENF
# [9] = target: NADPH oxidase 4 (Homo sapiens) (UniProt Q9NPH5); assay: NOX4-dependent H2O2 signal modulators, primary screen, NOX inhibitor project, cell-based, HEK293-NOX4, tetracycline-induced, Amplex Red fluorescence (AID 1160); conditions: 45 min, higher = more signal, called active from +8 up or from −8 down
# Sequence of NADPH oxidase 4 (Homo sapiens) (Q9NPH5 whole entry, looked up): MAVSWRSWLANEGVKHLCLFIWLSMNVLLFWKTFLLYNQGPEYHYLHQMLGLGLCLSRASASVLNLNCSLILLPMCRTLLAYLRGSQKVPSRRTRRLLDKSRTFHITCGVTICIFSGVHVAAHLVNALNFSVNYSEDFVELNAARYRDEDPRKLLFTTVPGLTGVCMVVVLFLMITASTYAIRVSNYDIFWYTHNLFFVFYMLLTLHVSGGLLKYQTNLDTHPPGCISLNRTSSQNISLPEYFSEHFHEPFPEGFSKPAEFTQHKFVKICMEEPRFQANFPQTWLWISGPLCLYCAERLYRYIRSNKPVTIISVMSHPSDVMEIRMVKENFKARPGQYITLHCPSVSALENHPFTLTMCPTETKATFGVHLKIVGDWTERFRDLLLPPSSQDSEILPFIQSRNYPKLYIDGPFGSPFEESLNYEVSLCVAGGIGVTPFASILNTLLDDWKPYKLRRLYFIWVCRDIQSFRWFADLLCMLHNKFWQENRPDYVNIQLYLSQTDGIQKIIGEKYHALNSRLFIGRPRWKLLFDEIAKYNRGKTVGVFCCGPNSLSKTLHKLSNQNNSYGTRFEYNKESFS
# [10] = target: NADPH oxidase 5 (Homo sapiens) (UniProt Q96PH1); assay: NOX5-dependent H2O2 signal modulators, primary screen, NOX inhibitor project, cell-based, HEK293-NOX5, Amplex Red fluorescence (AID 1161); conditions: HEK293-NOX5, ionomycin, 45 min, higher = more signal
# Sequence of NADPH oxidase 5 (Homo sapiens) (Q96PH1 whole entry, looked up): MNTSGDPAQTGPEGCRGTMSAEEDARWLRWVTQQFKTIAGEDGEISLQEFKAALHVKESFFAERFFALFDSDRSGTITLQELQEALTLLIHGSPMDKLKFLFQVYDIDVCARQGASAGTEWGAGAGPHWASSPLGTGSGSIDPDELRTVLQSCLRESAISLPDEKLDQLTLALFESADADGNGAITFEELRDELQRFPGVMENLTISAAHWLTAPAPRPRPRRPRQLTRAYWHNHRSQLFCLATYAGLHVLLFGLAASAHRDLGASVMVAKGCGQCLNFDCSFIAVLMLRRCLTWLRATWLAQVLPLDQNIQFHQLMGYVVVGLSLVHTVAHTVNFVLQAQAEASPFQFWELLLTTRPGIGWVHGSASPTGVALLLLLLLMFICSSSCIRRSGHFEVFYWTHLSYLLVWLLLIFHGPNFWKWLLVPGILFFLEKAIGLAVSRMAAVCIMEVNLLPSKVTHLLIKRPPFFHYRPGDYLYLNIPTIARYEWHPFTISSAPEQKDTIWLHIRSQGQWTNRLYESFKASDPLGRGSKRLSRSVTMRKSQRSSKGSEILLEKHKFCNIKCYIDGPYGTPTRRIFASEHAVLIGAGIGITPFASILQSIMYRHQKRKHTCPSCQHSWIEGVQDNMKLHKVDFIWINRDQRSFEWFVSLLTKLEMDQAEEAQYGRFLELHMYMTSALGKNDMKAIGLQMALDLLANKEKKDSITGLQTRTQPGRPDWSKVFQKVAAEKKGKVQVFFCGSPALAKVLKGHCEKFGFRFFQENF
# [11] = A549 cell viability effects, profiling panel, calcein-AM fluorescence, 48 h, basal (AID 1162); conditions: higher = more signal; also: test concentration not given here
# [12] = adipocyte viability effects, profiling panel, cell-based, 3T3-L1 adipocytes, calcein-AM fluorescence, 48 h, basal (AID 1163); conditions: 3T3-L1 adipocytes viability, higher = more signal; also: test concentration not given here
# [13] = HepG2 cell viability effects, profiling panel, calcein-AM fluorescence, 48 h, basal (AID 1164); conditions: higher = more signal; also: test concentration not given here
# [14] = MM1S cell viability effects, profiling panel, calcein-AM fluorescence, 48 h, basal (AID 1165); conditions: higher = more signal;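 also: viability of MM1S multiple myeloma cells under basal unstimulated conditions; test concentration not given here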
# [15] = basal RPMI8226 viability, no added stimulus, profiling panel, cell-based, calcein-AM fluorescence, 48 h, PK04 Diversity Set (AID 1166); conditions: RPMI8226 myeloma viability, higher = more signal;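 also: cells grown under basal conditions without added stimulus; test concentration not given here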
# [16] = basal HepG2 mitochondrial membrane potential changes, profiling panel, cell-based, JC-1 fluorescence, 24 h, 100 nL compound (AID 1167); conditions: higher = more signal; also: test concentration not given here
# [17] = basal 3T3-L1 adipocyte mitochondrial potential changes, profiling panel, cell-based, JC-1 fluorescence, 3T3-L1 adipocytes, 24 h, 100 nL compound (AID 1168); conditions: JC-1 mitochondrial fluorescence, higher = more signal, called active from +8 up or from −8 down; also: test concentration not given here
# [18] = basal RPMI8226 mitochondrial membrane potential changes, profiling panel, cell-based, JC-1 fluorescence, 24 h, 100 nL compound (AID 1169); conditions: RPMI8226 myeloma, JC-1 mitochondrial potential fluorescence, higher = more signal; also: test concentration not given here
# [19] = basal MM1S mitochondrial membrane potential changes, profiling panel, cell-based, JC-1 fluorescence, 24 h, 100 nL compound (AID 1170); conditions: higher = more signal; also: test concentration not given here
# [20] = A549 lung cancer cell viability effects, profiling panel, resazurin fluorescence, 24 h, PK04 Diversity Set (AID 1171); conditions: higher = more signal, called active from +8 up or from −8 down; also: test concentration not given here
SMILES,z-score [1],composite z-score [2],z-score [3],z-score [4],z-score [5],z-score [6],z-score [7],z-score [8],z-score [9],z-score [10],z-score [11],z-score [12],z-score [13],z-score [14],z-score [15],z-score [16],z-score [17],z-score [18],z-score [19],z-score [20]
COC(=O)[C@@]1(Cc2ccccc2)[C@H]2c3cc(C(=O)N(C)C)n(CCF)c3C[C@H]2CN1C(=O)c1ccccc1,-0.81 (inactive),0.873,1.54 (inactive),0.322 (inactive),0.484 (inactive),0.544 (inactive),-0.546,0.148 (inactive),-1.73 (inactive),-1.89,-1.23,-0.386,-0.561,0.258,-0.57,0.376,-0.874 (inactive),0.328,-0.294,-0.818 (inactive)
COCCOC(=O)N1C(=O)[C@@]2(c3cc(C#CCNC(N)=O)ccc31)[C@H](c1ccc(O)cc1)N1[C@H](c3ccccc3)[C@H](c3ccccc3)OC(=O)[C@H]1[C@@H]2C(=O)N1CCc2cc(OC)c(OC)cc2C1,-0.872 (inactive),0.208,1.67 (inactive),0.13 (inactive),0.018 (inactive),0.148 (inactive),-0.0879,1.15 (inactive),-0.909 (inactive),0.891,0.571,-0.065,-0.281,-0.72,0.542,-1.82,-0.338 (inactive),0.0593,0.583,0.0875 (inactive)
O=C1O[C@@H](c2ccccc2)[C@@H](c2ccccc2)N2[C@@H](c3ccccc3OCCO)[C@]3(C(=O)Nc4ccc(C#CC5(O)CCCCCC5)cc43)[C@@H](C(=O)N3CCCCCCC3)[C@H]12,0.177 (inactive),3.07,1.14 (inactive),-0.256 (inactive),0.786 (inactive),-1.64 (inactive),1.76,-0.21 (inactive),-0.596 (inactive),0.147,-1.66,1.48,-0.0161,-0.651,-2.59,-1.4,0.644 (inactive),-0.96,-1.33,-0.64 (inactive)
COC(=O)[C@H](Cc1ccccc1)N1CC(C)(OC)O[C@@H](Cc2ccccc2)[C@H]1/C=C/C1CC1 (stereo not given in full),0.286 (inactive),-0.147,1.92 (inactive),0.0937 (inactive),-0.774 (inactive),0.281 (inactive),-0.105,-4.36 (inactive),-0.147 (inactive),-0.141,-0.572,-0.317,0.299,0.391,-0.304,0.208,-0.394 (inactive),0.28,-0.521,0.379 (inactive)
CCCCCN1CC=CC23O[C@@H]4/C=C\CCCOC(=O)C4[C@H]2C(=O)N(CCO)[C@@H]3C1=O (stereo not given in full),3.1 (inactive),-0.103,0.592 (inactive),0.177 (inactive),-0.608 (inactive),-0.776 (inactive),1.48,0.88 (inactive),0.261 (inactive),2.19,0.415,1.64,0.0134,1.59,0.218,-0.242,-0.428 (inactive),0.699,-0.307,-0.231 (inactive)
COC(=O)[C@@]1(Cc2ccc(F)cc2)[C@H]2c3cc(C(=O)N4CCCC4)n(Cc4ccc(OC(F)(F)F)cc4)c3C[C@H]2CN1C(=O)c1ccccc1,-2.47 (inactive),-0.0141,0.498 (inactive),0.851 (inactive),-0.194 (inactive),0.642 (inactive),0.0769,0.372 (inactive),0.32 (inactive),-0.51,-1.21,-0.749,0.0322,-1.04,-0.55,-0.269,-1.35 (inactive),-0.603,-0.787,-0.165 (inactive)
CC(C)c1ccc(NN2C(C(O)C3CCCCC3)C=CC3C(=O)N(c4ccccc4)C(=O)C32)cc1 (stereo not given),-0.78 (inactive),0.368,3.29 (inactive),1.71 (inactive),0.215 (inactive),1.37 (inactive),-0.996,-1.69 (inactive),-2.75 (inactive),-2.44,0.19,-1.19,1.41,-0.381,-0.886,-1.49,-0.176 (inactive),0.227,-1.36,-0.519 (inactive)
[N-]=[N+]=NCc1ccccc1C[C@@]1(C(=O)NCCN2CCOCC2)N=C(c2ccc(OCCCO)cc2)O[C@@H]1c1ccccc1,-1.58 (inactive),0.546,25.3 (active),11.7 (active),1.44 (inactive),1.65 (inactive),-0.28,-1.48 (inactive),0.731 (inactive),1.27,0.0171,-0.221,-1.04,-2.72,-1.99,-0.3,0.556 (inactive),-1.18,-0.956,-0.112 (inactive)
Cc1ccc(S[C@]2(C(=O)NC(C)C)CC(=O)N(Cc3ccccc3)[C@@H]2c2ccc(CO)cc2)cc1,1.33 (inactive),0.082,1.66 (inactive),-0.709 (inactive),-0.379 (inactive),-0.581 (inactive),1.46,-0.101 (inactive),0.0692 (inactive),-0.771,1.72,-0.089,1.15,0.0456,1.23,1.18,0.391 (inactive),0.135,-0.177,-0.3 (inactive)
C=C(C)C1CN([C@H](CO)c2ccccc2)C(=O)/C1=C\c1ccccc1 (stereo not given in full),1.01 (inactive),-0.147,-0.0012 (inactive),-0.916 (inactive),-0.683 (inactive),-1.8 (inactive),1.59,-0.00303 (inactive),0.0494 (inactive),-1.27,-0.121,1.55,0.0701,-0.313,-1.89,-1.11,0.0548 (inactive),0.354,-1.06,-0.846 (inactive)
O=C1O[C@H](c2ccccc2)[C@H](c2ccccc2)N2[C@H]1[C@@H](C(=O)O)[C@]1(C(=O)Nc3ccccc31)[C@H]2c1ccc(OCCO)cc1,0.368 (inactive),0.183,3.81 (inactive),0.173 (inactive),-0.776 (inactive),0.124 (inactive),-0.412,0.388 (inactive),1.09 (inactive),0.958,-0.29,1.11,-0.119,0.338,-2.44,-0.706,0.254 (inactive),-0.295,0.0484,0.683 (inactive)
CC1CC/C=C\[C@H]2OC34C=CCN(C(C)C)C(=O)[C@H]3N(C(C)CO)C(=O)[C@@H]4C2C(=O)O1 (stereo not given in full),1.9 (inactive),0.0043,1.07 (inactive),0.217 (inactive),1.06 (inactive),0.184 (inactive),1.65,0.273 (inactive),-0.381 (inactive),1.45,-0.784,0.534,0.517,-0.245,0.819,0.674,0.164 (inactive),0.851,-0.869,0.574 (inactive)
O=C(O)C1=CC[C@H]2C(=O)N(c3ccccc3)C(=O)[C@@H]12,-0.569 (inactive),0.348,0.61 (inactive),1.11 (inactive),-0.803 (inactive),0.707 (inactive),-1,0.536 (inactive),-0.267 (inactive),-0.253,-1.05,-0.261,-0.625,-0.911,-0.222,-0.915,-0.162 (inactive),0.364,-1.46,0.64 (inactive)
COC(=O)[C@@]1(Cc2ccc(OC)cc2)[C@H]2c3cc(C(=O)N(C)C)n(Cc4c(CO)[nH]cc(C)c4=O)c3C[C@H]2CN1C(=O)c1ccccc1,-2.08 (inactive),0.318,2.77 (inactive),0.814 (inactive),0.072 (inactive),0.643 (inactive),-0.507,-0.0394 (inactive),-0.719 (inactive),-0.777,-1.38,-0.621,-0.177,-0.314,-0.411,-0.67,-1.33 (inactive),-0.0347,-1.24,0.252 (inactive)
CC(C)(C)OC(=O)CC[C@]1(C(N)=O)N=C(c2ccc(OCCCO)cc2)O[C@H]1c1ccccc1N=[N+]=[N-],0.831 (inactive),0.267,30.5 (active),32.4 (active),0.697 (inactive),2.48 (inactive),-0.3,-0.285 (inactive),0.324 (inactive),-1.19,-0.263,-0.251,0.934,0.381,0.882,-0.445,-0.109 (inactive),-0.132,-1,0.066 (inactive)
COc1c(C)cc(-c2nc(-c3ccccc3)c3c(c2C)CO[Si]3(C(C)C)C(C)C)cc1C,-1.31 (inactive),0.0505,0.614 (inactive),0.521 (inactive),-0.81 (inactive),0.261 (inactive),0.564,-0.41 (inactive),0.529 (inactive),-2.03,-0.926,-1.12,-0.518,-0.532,-0.931,-0.175,-1.19 (inactive),0.379,-0.294,1.44 (inactive)
COc1ccc(NN2C(C(O)c3ccccc3)C=CC3C(=O)N(C4CCCCC4)C(=O)C32)cc1 (stereo not given),-0.775 (inactive),0.0479,11.8 (active),2.25 (inactive),1.31 (inactive),1.22 (inactive),-0.388,-2.76 (inactive),-2.65 (inactive),-2.39,-0.408,-0.503,0.0544,-1.37,-1.82,-0.536,0.0258 (inactive),-0.335,-0.253,1.67 (inactive)
C=CCC(OC(C)=O)[C@@H]1[C@@H](N(Cc2ccc(-c3ccccc3)cc2)C(=O)Cc2ccc(OC)cc2)c2cc(OCCCO)ccc2N1C(=O)Cc1ccc(OC)cc1 (stereo not given in full),-0.92 (inactive),0.299,3.76 (inactive),-0.313 (inactive),0.167 (inactive),0.141 (inactive),0.518,-3.55 (inactive),0.194 (inactive),-0.0291,0.0816,0.9,-0.103,0.11,-0.203,2.58,-0.454 (inactive),-0.0751,0.504,0.117 (inactive)
